Only some compounds are listed: those with a hit (about 2.9% of all), similar ones and a draw of the others.
APOBEC3G inh = blocks human APOBEC3G single-stranded DNA deamination; 330,000 compounds, 0.28% hits; recombinant A3G, ssDNA deamination FAM/TAMRA fluorescence; Q9HC16; inhibition, % at 20 µM;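 active = inhibition of at least 40% at 20 µM, with no more than 30% in the related APOBEC3A deaminase screen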
Target sequence (Q9HC16 whole entry, looked up): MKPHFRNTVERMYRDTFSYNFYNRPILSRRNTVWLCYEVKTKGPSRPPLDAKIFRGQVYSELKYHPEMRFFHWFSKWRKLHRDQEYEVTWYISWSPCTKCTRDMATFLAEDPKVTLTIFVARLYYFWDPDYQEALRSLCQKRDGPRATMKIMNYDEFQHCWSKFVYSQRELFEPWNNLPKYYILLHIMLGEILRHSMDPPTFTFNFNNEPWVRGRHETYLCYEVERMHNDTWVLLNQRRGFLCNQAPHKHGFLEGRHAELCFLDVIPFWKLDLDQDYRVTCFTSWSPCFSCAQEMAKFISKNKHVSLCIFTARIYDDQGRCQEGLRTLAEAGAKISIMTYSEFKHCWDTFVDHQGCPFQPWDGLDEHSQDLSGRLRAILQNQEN
NadD block = NadD (S. aureus) enzyme inhibition; purified NadD enzyme, colorimetric absorbance read-out; inhibition, % at 20 µM; 360,000 compounds, 0.78% hits; AID 602399; in the data active = inhibition above about 26%
Cardio protect = protects H9c2 cardiomyocytes from peroxide injury | 360,000 compounds, 0.63% hits | H2O2 injury protection, ATPLite, 2 h | protection from H2O2 cell death, % at 20 µM;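 active = compounds giving at least 50% protection of heart cells from peroxide-induced death in the single-dose screen, raw or plate-pattern-corrected value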
PfG6PD inh = PfG6PD (Plasmodium falciparum) enzyme inhibition; AID 504690; inhibition, % at 20 µM; 350,000 compounds, 0.78% hits; PfGluPho enzyme, NADPH resazurin-diaphorase fluorescence;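 active = inhibition reaching at least a set limit at 20 µM in the primary screen, cut at about 59% in these data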
A3A deaminase = human APOBEC3A DNA deaminase inhibition | P31941 | recombinant A3A, FAM/TAMRA ssDNA deamination fluorescence | inhibition, % at 20 µM | 330,000 compounds, 0.41% hits | AID 493011;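 active = at least 40% inhibition at 20 µM here, with at most 30% in a related deaminase screen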
TAG inh = inhibitors of triacylglycerol accumulation; H9c2 cells, Nile Red lipid (TAG) fluorescence; cells loaded with 200 µM oleic acid; inhibition, % at 12.5 µM; 230,000 compounds, 0.66% hits; AID 651582;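 active = pattern-corrected inhibition of lipid staining of at least 50% with the nuclear-stain viability signal not falling by more than 50%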
A3G conf = APOBEC3G (human) deaminase inhibition, confirmed. recombinant A3G ssDNA deaminase, UDG/FAM-TAMRA fluorescence. inhibition, % at 20 µM. shares compounds with APOBEC3G inh. 890 compounds, 72% hits;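 active = inhibition reaching a set limit in any replicate at 20 µM, the limit being 80% of the first screen's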
UDG ctr A3G = E. coli UDG inhibition in APOBEC3G counter-screen; shares compounds with APOBEC3G inh; UDG counterscreen, FAM/TAMRA oligo fluorescence; inhibition, % at 20 µM; 710 tested, under 10 active;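 active = compounds giving 40% or more inhibition at 20 µM in any one of the three replicates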;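 note: inhibitors lower the FAM signal released by uracil excision and alkaline cleavage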
Target sequence (P12295 whole entry, looked up): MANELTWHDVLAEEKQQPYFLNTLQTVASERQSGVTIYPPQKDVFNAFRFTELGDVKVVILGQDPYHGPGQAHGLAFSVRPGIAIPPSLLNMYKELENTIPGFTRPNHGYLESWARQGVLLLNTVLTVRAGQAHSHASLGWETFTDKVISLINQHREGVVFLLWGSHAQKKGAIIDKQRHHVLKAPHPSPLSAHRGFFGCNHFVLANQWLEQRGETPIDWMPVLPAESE
PfGluPho conf = confirmation of Plasmodium falciparum G6PD inhibitors. shares compounds with PfG6PD inh. recombinant PfGluPho, NADPH-diaphorase-resazurin fluorescence. inhibition, % at 20 µM. 2,400 compounds, 34% hits. AID 504753;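 active = inhibition of at least 50% at 20 µM in any single replicate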
Diaph ctr 10uM = diaphorase inhibition or oxidation at 10 uM NADPH; diaphorase-coupled resazurin reduction, fluorescence, NADPH 10 uM; shares compounds with PfG6PD inh; inhibition, % at 20 µM; 820 compounds, 39% hits; AID 504862;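 active = average inhibition reaching 50% or more with the compound at 20 µM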;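 note: resorufin red fluorescence formed as diaphorase reduces resazurin using NADPH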
Diaph ctr 30uM = inhibits diaphorase or oxidizes, flagging false PfG6PD hits. shares compounds with PfG6PD inh. Diaphorase/resazurin coupled assay, resorufin fluorescence, 30 uM NADPH. inhibition, % at 20 µM. 820 compounds, 29% hits. AID 504863;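 active = inhibition averaging 50% or more, tested at 20 µM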
Large screens that a line does not name were inactive (follow-up assays come after a bar, where shown).

Cc1cccc(N(C(=O)c2csnn2)C(C(=O)NC2CCCCC2)c2ccncc2)c1 (stereo unspecified)	none (no result: TAG inh)
O=C(O)c1ccccc1C(=O)Nc1n[nH]c(=S)s1	APOBEC3G inh 64.2, PfG6PD inh 72.0 (no result: TAG inh) | A3G conf 44.3 | UDG ctr A3G inactive | PfGluPho conf inactive
c1ccc(-c2nn3c(Cn4cnc5ccccc54)nnc3s2)cc1	APOBEC3G inh 48.9, PfG6PD inh 64.0 (no result: TAG inh) | A3G conf 43.5 | UDG ctr A3G inactive | PfGluPho conf inactive
CCc1nnc(NC(=O)c2ccc3ncsc3c2)s1	none
CC1CCc2c(sc(NC(=O)CCCn3cnc([N+](=O)[O-])n3)c2C(N)=O)C1 (stereo unspecified)	none
Cc1cc(NC(=S)NC(=O)/C=C/c2ccc(S(=O)(=O)N3CCOCC3)cc2)ccc1Br	none (no result: TAG inh)
Oc1cccc2cc3cccc(O)c3c(O)c12	APOBEC3G inh 55.0, NadD block 70.0 | A3G conf 61.8 | UDG ctr A3G inactive
COC(=O)/C=c1/sc2nc3ccccc3n2c1=O	APOBEC3G inh 72.9, PfG6PD inh 74.7 (no result: TAG inh) | A3G conf 74.5 | UDG ctr A3G inactive | PfGluPho conf inactive
C/C(=N\NC(=O)c1cccc(N/N=C(\C)c2cc(O)ccc2O)c1)c1cc(O)ccc1O	APOBEC3G inh 44.7 | A3G conf inactive | UDG ctr A3G inactive
CCC(C)(C)n1nnnc1C(c1ccc2ncccc2c1)N1CCN(c2ccc(O)cc2)CC1 (stereo unspecified)	APOBEC3G inh 41.0 | A3G conf inactive | PfGluPho conf inactive
Cc1cc(C(=O)NC2Cc3ccccc3C2)c(C)o1	none
CCOc1ccccc1NC(=O)CCn1ccnc1	none (no result: TAG inh)
O=[N+]([O-])c1ccc(N2CCN(c3ccc(O)cc3)CC2)cn1	APOBEC3G inh 46.5, PfG6PD inh 62.1 (no result: TAG inh) | A3G conf inactive | PfGluPho conf inactive
Cc1onc(-c2ccccc2)c1C(=O)Nc1nnc(C(C)(C)C)s1	none (no result: TAG inh)
OCOCCCn1c(C2CCCN2c2nc(-c3ccc(F)cc3)cs2)nc2cc(Cl)c(N3CCCCC3)cc21 (stereo unspecified)	none
NS(=O)(=O)c1ccc(O)c(NC(=O)c2ccc([N+](=O)[O-])o2)c1	APOBEC3G inh 63.8, PfG6PD inh 77.7 | A3G conf 28.2 | UDG ctr A3G inactive | PfGluPho conf inactive
Cc1ccc(C)c(-n2sc3ccc(F)cc3c2=O)c1	APOBEC3G inh 55.9, PfG6PD inh 114.8 | A3G conf 61.2 | UDG ctr A3G inactive | PfGluPho conf 107.4 | Diaph ctr 10uM inactive | Diaph ctr 30uM inactive
CC(=O)NC(=S)NNC(=O)C(c1ccccc1)c1ccccc1	APOBEC3G inh 46 | A3G conf 41 | UDG ctr A3G inactive
Cc1cc(C)c(C(=O)Cn2nc(C(=O)O)c3ccccc3c2=O)cc1C	none
O=C(c1ccc2c(c1)OCCO2)N1CCN(c2ccc([N+](=O)[O-])cc2)CC1	none (no result: NadD block, Cardio protect, PfG6PD inh, TAG inh)
Nc1cc(S(=O)(=O)Nc2ccccc2Cl)ccc1N1CCCCC1	APOBEC3G inh 49.0, PfG6PD inh 66.8 | A3G conf 47.2 | UDG ctr A3G inactive | PfGluPho conf inactive
CCCN(Cc1nnc(-c2cccs2)o1)C(=O)CN1C(=O)NC2(CCC(C)CC2)C1=O (stereo unspecified)	none
COCCn1c(SCC(=O)N2CCCc3ccccc32)nc2c(c1=O)SC(C)C2 (stereo unspecified)	APOBEC3G inh 82 | A3G conf inactive | UDG ctr A3G inactive
COc1ccc(-c2nc3ccccc3c(=O)n2NC(=S)N(C)C)cc1	APOBEC3G inh 52.5, PfG6PD inh 80.4 (no result: TAG inh) | A3G conf 64.1 | UDG ctr A3G inactive | PfGluPho conf inactive
CCc1cccc(OCCn2nc(C(=O)O)c3ccccc3c2=O)c1	none
O=c1c2cc(F)ccc2sn1-c1ccc(F)cc1	APOBEC3G inh 72.3, PfG6PD inh 112.5 | A3G conf 78.0 | UDG ctr A3G inactive | PfGluPho conf 106.4 | Diaph ctr 10uM inactive | Diaph ctr 30uM inactive
Cc1ccc(S(=O)(=O)N2[C@H](C(C)C)[C@H]3[C@H]4C(=O)N(c5ccccc5)C(=O)[C@H]4CC(=O)[C@H]3[C@@H]2c2ccccc2)cc1	none (no result: APOBEC3G inh, PfG6PD inh, A3A deaminase, TAG inh)
O=c1[nH]c(-c2ccncc2)nc2ccccc12	APOBEC3G inh 58 | A3G conf 56 | UDG ctr A3G inactive
COc1ccccc1NS(=O)(=O)c1cc(NC(=O)C2CCC2)ccc1N1CCCCC1	APOBEC3G inh 48.9, PfG6PD inh 60.0 | A3G conf 76.8 | UDG ctr A3G inactive | PfGluPho conf inactive
O=C(COC(=O)c1ccc(OC(F)F)cc1)NCCCN1CCCC1=O	none
CCN1/C(=C/c2ccc3cc(C)ccc3[n+]2CC)Sc2cc(C)ccc21	none (no result: APOBEC3G inh, A3A deaminase)
O=C(/N=C1\NC(=O)C(F)(C(F)(F)F)S1)NC1CCCCC1 (stereo unspecified)	APOBEC3G inh 49.7, PfG6PD inh 73.4 (no result: TAG inh) | A3G conf 47.6 | UDG ctr A3G inactive | PfGluPho conf inactive
Cc1cc(C(=O)CSc2nnc(C3CC3)n2C2CC2)c(C)n1C(C)C	none | PfGluPho conf inactive
O=C(C1CCOCC1)N1CCC(CO)(CCc2ccccc2)CC1	none
COC(=O)/C(C(C)=O)=C(/C=C/C=C/N(C)C)N(C)C	none (no result: TAG inh)
COC(=O)c1sc(=S)n(-c2cccc(Cl)c2)c1N	APOBEC3G inh 53.7, PfG6PD inh 72.5 (no result: TAG inh) | A3G conf 30.2 | UDG ctr A3G inactive | PfGluPho conf inactive
Cc1cccc(NC(=S)NC(=O)c2cc(-c3ccccc3)nc3ccccc23)c1	none
CC1CCN(C(=S)c2ccccc2O)CC1	APOBEC3G inh 49.1, PfG6PD inh 63.6 | A3G conf 42.4 | UDG ctr A3G inactive | PfGluPho conf inactive
CCn1c(CNS(=O)(=O)c2ccc(Br)cc2)n[nH]c1=S	none
CCc1cccc(C)c1NC(=S)NCc1ccc2c(c1)cc(C)n2C	APOBEC3G inh 40 | A3G conf inactive | UDG ctr A3G inactive
CCC(C)(C)c1nnc(NC(=O)C2CCN(C(=O)c3ccco3)CC2)s1	APOBEC3G inh 67.3, PfG6PD inh 79.3 (no result: TAG inh) | A3G conf 80.5 | UDG ctr A3G inactive | PfGluPho conf 61.1 | Diaph ctr 10uM inactive | Diaph ctr 30uM inactive
Cc1ccc(NC2Sc3ccccc3NC2=O)cc1 (stereo unspecified)	APOBEC3G inh 51 | A3G conf inactive | UDG ctr A3G inactive

High-throughput results from PubChem.
